Source: PubChem BioAssay
SNCA expr inh – Primary qHTS assay for inhibitors of alpha-synuclein gene (SNCA) expression; HEK-293 SNCA-luciferase knock-in, luminescence, 24 h; 140,000 tested, 0.17% active; Potency, µM (series often up to 57.2 µM), inactives show at the top dose activity change, negative = inhibition, usual class: inhibitors; AID 1671194, 2021;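 further: potency means the concentration at half of the fitted maximal effect; plate controls were DMSO cells for no effect and cell-free wells for full effect; nearly all actives have a fitted effect of over 45% in size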
IP6K1 inh – Primary qHTS assay for small molecule inhibitors of Inositol hexaphosphate kinase 1 (IP6K1). Inositol hexakisphosphate kinase 1 (Homo sapiens), Q92551. IP6K1 kinase, ADP-Glo luminescence, 2 h; hits give low values. activity change, % (series mostly up to about 58 µM). 140,000 tested, 0.81% active; in the data active means activity change below about -25%; further: on the % scale 0 is the no-effect control and ±100 the full control effect
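ADP-Glo luminescence measures ADP made by human IP6K1 during a 2 h RT reaction with ATP/IP6 (mix at 1.3 mM/130 uM); top library doses 57.5 and 19.1 uM final.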
SNCA viab count – GF-AFC viability counterscreen for inhibitors of alpha-synuclein gene (SNCA) expression. AID 1671193, 2021. HEK-293-SNCA-luc viability, GF-AFC fluorescence, 24 h. Potency, µM (top dose mostly 57.1 µM), without a hit: at the top dose activity change, negative = cytotoxicity, actives largely listed as cytotoxic. 150,000 tested, 0.12% active;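 further: potency means the concentration at half of the fitted maximal effect; 0% = DMSO-treated cells and -100% = medium-only wells without cells; nearly all actives have a fitted effect of over 30% in size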
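HEK-293-SNCA-luc cells (1500/well) plated 24 h, then exposed 24 h to a dilution series; GF-AFC added 30 min at 37C, fluorescence 405/540 nm; normalised to medium-only and DMSO wells, Hill fit.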
KDM5B inhibitor – Primary screen for KDM5B Histone Demethylases FDH-coupled qHTS; Potency, µM (highest dose often 57.7 µM), most hits filed as inhibitors; KDM5B demethylase, FDH-coupled NADH fluorescence (FDH is formaldehyde dehydrogenase); Lysine-specific demethylase 5B (Homo sapiens), Q9UGL1; 220,000 tested, 2.6% active; further: potency means the concentration at half of the fitted maximal effect; 0% is about no effect; nearly all actives have a fitted effect of over 70% in size
Target sequence (Q9UGL1 whole entry, looked up): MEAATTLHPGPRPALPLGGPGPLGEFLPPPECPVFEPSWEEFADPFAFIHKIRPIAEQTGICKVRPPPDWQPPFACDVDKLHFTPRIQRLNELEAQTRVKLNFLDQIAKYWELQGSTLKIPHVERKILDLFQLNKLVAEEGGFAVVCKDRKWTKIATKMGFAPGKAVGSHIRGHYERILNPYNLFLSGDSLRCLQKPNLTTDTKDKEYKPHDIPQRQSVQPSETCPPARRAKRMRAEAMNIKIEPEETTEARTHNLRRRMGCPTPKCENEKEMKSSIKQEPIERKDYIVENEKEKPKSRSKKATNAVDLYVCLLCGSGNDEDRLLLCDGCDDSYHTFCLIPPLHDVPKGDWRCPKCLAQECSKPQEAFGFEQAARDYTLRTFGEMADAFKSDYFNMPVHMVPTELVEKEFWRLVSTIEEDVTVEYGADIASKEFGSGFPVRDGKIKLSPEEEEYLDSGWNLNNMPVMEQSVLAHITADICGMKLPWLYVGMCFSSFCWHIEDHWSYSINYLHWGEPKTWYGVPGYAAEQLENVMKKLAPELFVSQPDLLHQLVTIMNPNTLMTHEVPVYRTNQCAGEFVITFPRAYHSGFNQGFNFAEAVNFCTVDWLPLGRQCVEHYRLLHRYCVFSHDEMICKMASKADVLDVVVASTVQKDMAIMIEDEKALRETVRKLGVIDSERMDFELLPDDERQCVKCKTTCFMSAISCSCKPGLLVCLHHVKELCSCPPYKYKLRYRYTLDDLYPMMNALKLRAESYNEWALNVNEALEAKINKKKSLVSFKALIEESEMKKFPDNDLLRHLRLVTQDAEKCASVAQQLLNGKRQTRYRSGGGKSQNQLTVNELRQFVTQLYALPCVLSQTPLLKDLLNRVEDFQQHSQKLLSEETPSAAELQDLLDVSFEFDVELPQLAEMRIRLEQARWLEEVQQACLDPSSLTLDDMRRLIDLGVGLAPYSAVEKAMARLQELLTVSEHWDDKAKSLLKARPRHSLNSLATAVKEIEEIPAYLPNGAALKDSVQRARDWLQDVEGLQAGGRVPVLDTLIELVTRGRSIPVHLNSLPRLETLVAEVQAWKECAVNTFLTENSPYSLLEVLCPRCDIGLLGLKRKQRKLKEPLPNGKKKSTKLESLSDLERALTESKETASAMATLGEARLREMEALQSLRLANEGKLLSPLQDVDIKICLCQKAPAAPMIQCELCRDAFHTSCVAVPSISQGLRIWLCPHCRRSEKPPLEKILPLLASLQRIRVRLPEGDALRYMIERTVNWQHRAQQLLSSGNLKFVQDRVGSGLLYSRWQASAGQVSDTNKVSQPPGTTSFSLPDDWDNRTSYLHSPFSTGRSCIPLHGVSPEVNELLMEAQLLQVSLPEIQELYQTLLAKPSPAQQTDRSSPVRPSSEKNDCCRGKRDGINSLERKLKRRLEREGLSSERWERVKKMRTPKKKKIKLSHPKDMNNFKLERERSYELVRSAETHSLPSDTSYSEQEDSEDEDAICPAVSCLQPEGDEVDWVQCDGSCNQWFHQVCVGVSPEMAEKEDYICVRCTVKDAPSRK
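Inhibition is measured as reduced NADH fluorescence generation from FDH coupling to formaldehyde release. Truncated KDM5BΔAP at 200 nM final acts on H3K4me3 peptide (12.5 µM in substrate mix) in pH 7.5 HEPES buffer with Tween-20, 30 min, room temperature.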
Numbers without * were called inactive; i = inactive; ? = inconclusive; . = no result shown; [ ] = remark or other dose. Sampled rows, rich in hits. Any-hit rate of the full collection: about 2.8%. Unless noted, the call rests on the fitted dose curve; in most records, active means well fitted curve in the direction sought with a large enough effect; inconclusive means small, poorly fitted or top-dose-only effect, or another doubt; inactive means no such curve, though single readings can be large; an effect the other way counts as inactive or inconclusive.

SMILES	SNCA expr inh	IP6K1 inh	SNCA viab count	KDM5B inhibitor
COC1CCC(C(=O)N2CCc3c(n(CCOc4ccccc4)n(-c4ccccc4)c3=O)C2)CC1 (configuration not stated)	7%	18	2%	i
COCCNC(=O)c1ccc2c(c1)N(C)C(CC(=O)NCc1ccncc1)CO2 (configuration not stated)	-1%	-2	1%	?
Cc1ccccc1C(=O)N1CCc2nc3cc[nH]n3c(=O)c2C1	-6%	4	-3%	28µM*
O=C(NCc1nnc2cc(-c3nc(C4CC4)no3)ccn12)c1c(F)cccc1F	-14%	13	-2%	25µM*
CNCCN1C(=O)CC[C@H]2CN(C(=O)c3ccnc(NC)c3)CC[C@H]21	21%	5	-2%	25µM*
O=C(NCc1cccnc1)c1ccc2c(c1)N(Cc1ccccc1)C(=O)c1ccccc1S2=O (configuration not stated)	.	.	.	i
C[C@@H]1C(=O)O[C@H]2[C@H]1CC[C@@]1(C)Cc3sc(NC(=O)c4ccc(F)c(Cl)c4)nc3[C@@H](C)[C@H]21	29%	-7	-10%	28µM*
CCCc1noc(-c2cccn3c(CNC(=O)c4cc(F)ccc4Cl)nnc23)n1	1%	-3	-7%	25µM*
CC(=O)Nc1ccc(C2(C(=O)N3CCN(c4ccccc4)CC3)CCCCC2)cc1	4%	8	-9%	i
COc1ccc(F)cc1Nc1cnc2ccc(N(C)Cc3cccnc3)nn12	?	-21	?	32µM*
O=C(c1ccc(F)cc1)N1CCC(N2CCCCCC2=O)CC1	-1%[87.6 µM]	12	2%[87.6 µM]	i
O=C(Nc1cc(Cl)ccc1Cl)C1=C(c2ccccc2)S(=O)(=O)CCO1	.	.	.	i
Cc1cc(NCc2cncn2CC(C)C)n2nc(C)cc2n1	4%	7	-9%	?
Cc1ccc(C(=O)N(CC(C)C)CC2CN(C(=O)c3ccc4c(c3)OCO4)CCO2)cc1 (configuration not stated)	-4%	7	-3%	i
COc1ccc(C)cc1NC(=O)N1CCN(C)C2(CCC(=O)N(C)CC2)C1 (configuration not stated)	12%	34	-5%	i
COc1ccccc1-c1cc(-c2ccsc2)c2onc(C)c2n1	-1%[87.6 µM]	-9	4%[87.6 µM]	28µM*
O=C1CCC2(CCCO2)CCN1Cc1c(F)cccc1F (configuration not stated)	2%	13	-11%	i
O=C1NCCCCCCN(C(=O)c2cccs2)[C@H]2C[C@H](c3nc(-c4cnccn4)no3)C[C@@H]12	23%	0	-8%	i
CCCCCCn1c(N(C)Cc2ccccc2)nc2c1c(=O)[nH]c(=O)n2C	.	.	.	i
CC(C)N1CCN(c2ccc3nnc(C4CCC4)n3n2)CC1	-12%	5	-1%	28µM*
CCC(C(=O)Nc1cc(F)ccc1F)n1nc(-c2ccccc2)ccc1=O (configuration not stated)	.	.	.	i
COC[C@@H]1CN(c2ncccn2)C[C@H]1C(=O)O	-3%	1	5%	16µM*
CCCn1c(N)c(N(CCOC)C(=O)c2cccnc2OCC)c(=O)[nH]c1=O	.	.	.	i
CN(C)c1ccc2ncc(Nc3ccccc3Cl)n2n1	49%[87.6 µM]	-11	8%[87.6 µM]	35µM*
CC(=O)C(C)=O	4%	.	0%	.
COc1ccc(Cl)cc1C(=O)NCc1nnc2ccc(-c3ccc(C)c(C)c3)nn12	6%	-1	-29%	32µM*
COc1ccc(-c2nccn3cc(C(=O)NCc4cccnc4)nc23)cc1	37%	19	-22%	20µM*
Cc1ccc(-c2ncc(NC(=O)c3cc(F)ccc3F)cn2)cc1	86%	1	2%	28µM*
O=C(O)C1CNCCN(C(=O)c2nc3ccc(F)cc3[nH]2)C1 (configuration not stated)	-4%	-2	9%	i
